Bioassay records as filed in PubChem BioAssay.
VDR inhibitor – Inhibitors of the vitamin D receptor (VDR): qHTS; 0.93% of 400,000 active; VDR-SRC2-3 peptide fluorescence polarization, 2 h; AID 504847, 2011; Vitamin D3 receptor (Homo sapiens), P11473; Potency, µM, inactives show max response, negative = inhibition, actives largely listed as inhibitors; further: on the % scale 0 is the no-effect control and ±100 the full control effect
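VDR–SRC2-3 interaction, FP format. Cmpds 23 nl via pintool, brief spin, 2 h ambient incubation.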
G9a block – qHTS Assay for Inhibitors of Histone Lysine Methyltransferase G9a | G9a H3K9 monomethylation, AlphaScreen, 2 h | 8.8% of 350,000 active | AID 504332, 2011 | Potency, µM (titrated, usually from 102 µM), inactives show at the highest dose activity, negative = inhibition, actives largely listed as inhibitors; further: on the % scale 0 is the no-effect control and ±100 the full control effect; nearly all actives have a fitted effect of over 75% in size
Target sequence (Q96KQ7 913-1193 limits assumed): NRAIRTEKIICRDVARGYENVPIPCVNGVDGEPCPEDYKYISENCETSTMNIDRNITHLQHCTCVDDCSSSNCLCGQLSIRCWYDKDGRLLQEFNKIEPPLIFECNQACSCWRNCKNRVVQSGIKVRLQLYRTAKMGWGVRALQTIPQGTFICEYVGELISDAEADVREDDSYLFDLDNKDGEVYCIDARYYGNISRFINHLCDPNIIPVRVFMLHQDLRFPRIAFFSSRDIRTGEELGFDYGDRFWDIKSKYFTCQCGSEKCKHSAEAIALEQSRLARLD
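AlphaScreen detection with an anti-monomethyl H3K9 antibody quantified product after a 2 h room-temperature reaction containing 500 nM biotinylated H3K9 peptide, 20 µM SAM and 20 nM enzyme, which had been preincubated 15 min with compound.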
JMJD2A Tudor inh – qHTS Assay for Inhibitors of JMJD2A-Tudor Domain; AID 504339, 2011; 4.4% of 390,000 active; Lysine-specific demethylase 4A (Homo sapiens), O75164; AlphaScreen JMJD2A-Tudor / H3K4me3 peptide binding; Potency, µM (highest dose often 114 µM), for inactives: at the highest dose activity change, negative = inhibition, actives largely listed as inhibitors; further: on the % scale 0 is the no-effect control and ±100 the full control effect; nearly all actives have a fitted effect of over 50% in size
BAZ2B block – qHTS Assay for Inhibitors of BAZ2B; Bromodomain adjacent to zinc finger domain protein 2B (Homo sapiens), Q9UIF8; AlphaScreen BAZ2B-H3K14Ac peptide displacement; Potency, µM (highest dose often 114 µM), inactives show at the top dose activity change, negative = inhibition, most hits filed as inhibitors; 4.4% of 360,000 active; AID 504333, 2011; further: on the % scale 0 is the no-effect control and ±100 the full control effect; nearly all actives have a fitted effect of over 60% in size
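AlphaScreen displacement: compounds (up to 110uM) incubated 30 min at room temperature with a preformed 50 nM BAZ2B/50 nM biotinylated H3K14Ac peptide complex in PBS pH 7.4 with Tween-20. Donor and acceptor beads at 10 ug/mL final added, 20 min light-protected before reading.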
HP1b chromo inh – HTS for Inhibitors of HP1-beta Chromodomain Interactions with Methylated Histone Tails. AlphaScreen HP1-beta / biotin-H3K9me3 peptide binding. Chromobox protein homolog 1 (Homo sapiens), P83916. 0.56% of 390,000 active. Potency, µM (highest dose often 114 µM), for the others: at the highest dose activity change, negative = inhibition, usual class: inhibitors; further: nearly all actives have a fitted effect of over 70% in size
Target sequence (P83916 whole entry, looked up): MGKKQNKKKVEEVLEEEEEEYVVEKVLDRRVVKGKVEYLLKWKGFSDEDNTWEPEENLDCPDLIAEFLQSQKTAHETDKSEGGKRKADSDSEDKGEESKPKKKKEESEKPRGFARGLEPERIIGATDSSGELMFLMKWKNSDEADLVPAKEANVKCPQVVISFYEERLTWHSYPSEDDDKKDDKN
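HP1-beta protein (50 nM final) preincubated 30 min at room temperature with biotinylated H3(1-18)K9me3 peptide (50 nM) in PBS pH 7.4, 0.01% Tween-20, then compound added for 30 min. AlphaScreen streptavidin donor/nickel chelate acceptor beads (10 ug/mL final), 30 min dark, luminescence read.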
PLK1 PBD block – qHTS for Inhibitors of PLK1-PDB (polo-like kinase 1 - polo-box domain): Primary Screen | Plk1 PBD binding of FITC phosphopeptide, fluorescence polarization | Potency, µM, for inactives: max response, negative = inhibition, most hits filed as inhibitors | 2.8% of 360,000 active | AID 720504, 2013; further: series mostly up to about 57 µM; on the % scale 0 is the no-effect control and ±100 the full control effect; nearly all actives have a fitted effect of over 65% in size
Starred values were filed as active, the others as inactive; [ ] = dose if it differs, or a comment. A selection: hits, their analogues and other compounds. The true share with any hit is near 11%. The call rests on the fitted dose curve; in most records, active means well fitted curve in the direction sought with a large enough effect; inconclusive means small, poorly fitted or top-dose-only effect, or another doubt; inactive means no such curve, though single readings can be large; an effect the other way counts as inactive or inconclusive. Potency means the concentration at half of the fitted maximal effect.

`COc1ccc(Cl)cc1C(=O)CSc1nc(N)cc(N)n1` gave VDR inhibitor inconclusive, G9a block 50.1µM*, JMJD2A Tudor inh inconclusive, BAZ2B block 4.8%, HP1b chromo inh 23.8% and PLK1 PBD block inconclusive.
Screening Cc1ccc(CNC(=O)c2ccc3c(O)c(S(=O)(=O)c4ccccc4)c(=O)[nH]c3c2)cc1 returned VDR inhibitor 5.9%, G9a block -31.5%[59 µM], JMJD2A Tudor inh -10.6%, BAZ2B block -16.2% and HP1b chromo inh 33.1%.
For Cc1ccc(S(=O)(=O)N2CCN(CC(=O)N/N=C\c3ccc(O)c(O)c3)CC2)cc1 the results were VDR inhibitor -0.5%, G9a block 39.8µM*, JMJD2A Tudor inh -13.3%, BAZ2B block -24.3%, HP1b chromo inh 29.8% and PLK1 PBD block 0.8%.
For COc1ccccc1NC(=S)NNC(=O)c1ccccc1 the results were VDR inhibitor 4.9%, JMJD2A Tudor inh -13.9%, HP1b chromo inh 24.6% and PLK1 PBD block -9.7%.
`O=C(Nc1cccc(C(=O)Nc2ccc(Br)cc2)c1)c1ccccc1` gave VDR inhibitor -1.8%, G9a block 24.2%[59 µM], JMJD2A Tudor inh 6.1%, BAZ2B block 1.6%, HP1b chromo inh 31.9% and PLK1 PBD block 1.0%.
`Cc1cc(C[n+]2cc(Br)ccc2N)c2ncccc2c1` gave VDR inhibitor 6.4%, G9a block 17.7%[59 µM], JMJD2A Tudor inh -11.3%, BAZ2B block 2.6%, HP1b chromo inh 25.5% and PLK1 PBD block -10.2%.
Nc1ccc(OCc2ccccc2)cc1 was read as VDR inhibitor -7.7%, G9a block 11.2µM*, JMJD2A Tudor inh inconclusive, BAZ2B block inconclusive, HP1b chromo inh -14.6% and PLK1 PBD block -7.4%.
Screening CCOC(=O)CCNCc1ccc(OC)c(OC)c1 returned VDR inhibitor inconclusive, G9a block 4.8%[12.7 µM], JMJD2A Tudor inh -15.4%[11.4 µM], BAZ2B block 3.4%, HP1b chromo inh 13.7% and PLK1 PBD block 23.8µM*.
`CC1(C)CC(N=c2cc(-c3ccccc3)oc3ccc(Cl)cc23)CC(C)(C)N1` gave VDR inhibitor 11.0%, G9a block 70.8µM*, JMJD2A Tudor inh -23.4%, BAZ2B block inconclusive, HP1b chromo inh 19.2% and PLK1 PBD block 1.2%.
O=C(N/N=C/c1ccc2ncccc2c1)c1ccco1 was read as VDR inhibitor -14.1%, G9a block 14.1µM*, JMJD2A Tudor inh 79.4µM*, BAZ2B block -15.9%, HP1b chromo inh 1.7% and PLK1 PBD block -11.6%.
For CC(CN1CCCCC1)OC(=O)/C=C/c1ccccc1 (stereo unspecified) the results were VDR inhibitor -5.5%, JMJD2A Tudor inh 7.5%, BAZ2B block 11.0%, HP1b chromo inh 33.1% and PLK1 PBD block 0.9%.
For COc1ncc2nc(-c3ccccc3)c(=O)n(C[C@H]3CCCO3)c2n1 the results were VDR inhibitor 2.9% and G9a block 7.2%[12.7 µM].
Screening CC(C)CNC(=O)[C@@H]1CSC2c3ccccc3C(=O)N21 (stereo partly specified) returned VDR inhibitor -27.9%, G9a block -3.2%, JMJD2A Tudor inh -11.9%, BAZ2B block 4.6%, HP1b chromo inh 15.1% and PLK1 PBD block inconclusive.
For C=CCSc1nccc(-c2nn(-c3ccc(C)cc3)ccc2=O)n1 the results were VDR inhibitor -3.9%, G9a block 50.1µM*, JMJD2A Tudor inh -17.2%, BAZ2B block -3.6%, HP1b chromo inh 49.4% and PLK1 PBD block -10.2%.
Screening O=S(=O)(c1ccccc1)n1nc(-c2ccc(Cl)cc2)nc1NCc1ccccc1 returned VDR inhibitor 4.7%, G9a block 30.0%[59 µM], JMJD2A Tudor inh 13.1%, BAZ2B block 14.8% and HP1b chromo inh 68.4%.
For Cc1cccc(N2CCN(c3ccc(C(=O)O)cc3NC(=O)c3cccc(Cl)c3)CC2C)c1 (stereo unspecified) the results were VDR inhibitor 4.6%, G9a block -45.6%[59 µM], JMJD2A Tudor inh 56.2µM*, BAZ2B block inconclusive and HP1b chromo inh -17.5%.
`CCCCn1c(N)c(N(CC(C)C)C(=O)c2cc(-c3ccncc3)nc3ccccc23)c(=O)[nH]c1=O` gave VDR inhibitor -19.1%, G9a block 56.2µM*, JMJD2A Tudor inh -17.2%, BAZ2B block 1.6%, HP1b chromo inh 13.3% and PLK1 PBD block -1.8%.
Screening O=C(NCc1ccco1)C1Cc2ccccc2CN1S(=O)(=O)c1ccccc1F (stereo unspecified) returned VDR inhibitor inconclusive, JMJD2A Tudor inh 39.8µM*, HP1b chromo inh inconclusive and PLK1 PBD block -29.4%.
For CC(=O)NCc1ccc(S(=O)(=O)N2CCCN(C)CC2)cc1 the results were VDR inhibitor inconclusive, G9a block 79.4µM*, JMJD2A Tudor inh 25.1µM*, BAZ2B block -14.2%, HP1b chromo inh 4.1% and PLK1 PBD block 3.77µM*.
CCC1=NN2C(=N)/C(=C\c3ccc(OCc4cc(=O)n5nc(CC)sc5n4)c(OC)c3)C(=O)N=C2S1 was read as VDR inhibitor -5.1%, G9a block inconclusive, JMJD2A Tudor inh inconclusive, BAZ2B block 79.4µM*, HP1b chromo inh -36.4% and PLK1 PBD block inconclusive.
For CN(C1CCCCC1)S(=O)(=O)Cc1ccccc1 the results were VDR inhibitor -11.7%, G9a block 31.6µM*, JMJD2A Tudor inh -9.7%, BAZ2B block 1.6%, HP1b chromo inh -0.7% and PLK1 PBD block inconclusive.
For Cc1cc(/C=N/NC(=O)c2ccccn2)c(C)n1-c1cccc([N+](=O)[O-])c1 the results were VDR inhibitor 3.3%, G9a block inconclusive, JMJD2A Tudor inh inconclusive, BAZ2B block 44.7µM*, HP1b chromo inh inconclusive and PLK1 PBD block -29.3%.
`CN(C)c1ccc(C=C2C=C(c3ccccc3)OC2=O)cc1` gave PLK1 PBD block -1.3%.
For N#Cc1ccccc1NC(=O)c1cc2c(=O)n3ccccc3nc2s1 the results were VDR inhibitor 1.5%, G9a block -36.1%[59 µM], JMJD2A Tudor inh -3.4%, BAZ2B block -5.3% and HP1b chromo inh 13.8%.
